PubChem BioAssay (Tox21)
Records with an inconclusive call do not appear. Active and inactive are the calls of the source. The call rests on the fitted dose curve; in most records, active means well fitted curve in the direction sought with a large enough effect in the repeat runs; inconclusive means weak or mixed curves; inactive means no such curve, though single readings can be large; an effect the other way counts as inactive or inconclusive.

What was measured:
[1] = Caspase-3/7 induction in CHO-K1 cells by small molecules, qHTS cell viability counter screen (AID 1346979); further: nearly all actives have a fitted effect of over 35% in size; further: potency means the concentration at half of the fitted maximal effect
How it was run: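 Following a 5hr settling period, CHO-K1 cells at 1,500 per well received DMSO-dissolved compounds. Cell viability was quantified 16hr later by CellTiter-Fluor fluorescence, measured after 1hr with reagent at 37C.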

[2] = Caspase-3/7 induction in CHO-K1 cells by small molecules, qHTS assay (AID 1346980); further: nearly all actives have a fitted effect of over 15% in size
How it was run: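 Wild-type cells were seeded at 1,500 per well and settled 5 hr at 37 C, 5% CO2, then exposed to DMSO-dissolved compounds for 17 hr. Caspase-Glo 3/7 reagent was added, and luminescence was read after 30min at room temperature.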

[3] = biological target: Nuclear receptor subfamily 1 group I member 2 (Homo sapiens) (UniProt O75469); assay: Human pregnane X receptor (PXR) small molecule agonists, qHTS assay (AID 1346982); further: nearly all actives have a fitted effect of over 35% in size; further: potency means the concentration at half of the fitted maximal effect
Chain of Nuclear receptor subfamily 1 group I member 2 (Homo sapiens) (O75469 whole entry, looked up): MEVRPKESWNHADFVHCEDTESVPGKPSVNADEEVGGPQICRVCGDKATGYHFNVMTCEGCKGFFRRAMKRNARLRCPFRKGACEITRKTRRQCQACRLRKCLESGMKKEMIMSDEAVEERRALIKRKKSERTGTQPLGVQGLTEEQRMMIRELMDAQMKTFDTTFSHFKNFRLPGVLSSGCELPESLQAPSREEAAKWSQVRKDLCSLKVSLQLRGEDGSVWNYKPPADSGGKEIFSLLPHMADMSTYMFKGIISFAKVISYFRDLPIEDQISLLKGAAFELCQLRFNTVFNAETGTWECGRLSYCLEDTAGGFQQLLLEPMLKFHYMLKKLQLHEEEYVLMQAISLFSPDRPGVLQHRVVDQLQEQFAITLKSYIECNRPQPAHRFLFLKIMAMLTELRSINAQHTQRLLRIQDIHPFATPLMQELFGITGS
How it was run: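 PXR-Luc HepG2 reporter cells (CYP3A4-driven luciferase) in 5% charcoal-stripped FBS medium, plated 5 h before compound addition, then treated 24 h at 37C. Luciferase read by ONE-Glo luminescence after 30 min at room temperature.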

[4] = biological target: Cytochrome P450 2D6 (Homo sapiens) (UniProt P10635); assay: Cytochrome P450 Family 2 Subfamily D Member 6 (CYP2D6) small molecule antagonists: luciferase reporter qHTS assay (AID 1671196); further: nearly all actives have a fitted effect of over 50% in size; further: potency means the concentration at half of the fitted maximal effect
Chain of Cytochrome P450 2D6 (Homo sapiens) (P10635 whole entry, looked up): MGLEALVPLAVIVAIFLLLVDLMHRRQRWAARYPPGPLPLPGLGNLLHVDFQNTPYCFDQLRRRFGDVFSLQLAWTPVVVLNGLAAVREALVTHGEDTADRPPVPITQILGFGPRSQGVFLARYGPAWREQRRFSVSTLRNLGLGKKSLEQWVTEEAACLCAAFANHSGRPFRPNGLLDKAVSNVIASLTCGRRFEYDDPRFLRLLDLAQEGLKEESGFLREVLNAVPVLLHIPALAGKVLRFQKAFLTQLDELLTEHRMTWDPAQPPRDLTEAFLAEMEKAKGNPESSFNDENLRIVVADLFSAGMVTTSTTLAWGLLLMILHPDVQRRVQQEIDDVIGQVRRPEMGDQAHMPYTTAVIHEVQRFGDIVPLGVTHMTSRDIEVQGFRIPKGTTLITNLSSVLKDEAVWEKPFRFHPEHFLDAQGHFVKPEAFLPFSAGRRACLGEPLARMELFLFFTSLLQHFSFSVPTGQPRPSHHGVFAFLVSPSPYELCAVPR
How it was run: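 Cell-free P450-Glo system: CYP2D6 with proluciferin substrate was pre-incubated with compound for 10 min, then reacted with NADPH regeneration for 1 h at room temperature. Luciferin product was detected after 20 min, and data were reported as relative luminescence units.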

[5] = Caspase-3/7 induction in HepG2 cells by small molecules, qHTS cell viability counter screen (AID 1346981); further: nearly all actives have a fitted effect of over 30% in size; further: potency means the concentration at half of the fitted maximal effect; on activity change, negative = cytotoxicity: series mostly up to about 92 µM
How it was run: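 Wild-type HepG2 cells, 2,000/well, settled 5 hr at 37 C, 5% CO2 before compound addition. Viability read by CellTiter-Fluor fluorescence, reagent added after 16 hr compound exposure, then 1 hr at 37C, in the same wells as the caspase read.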

[6] = biological target: Cytochrome P450 2C9 (Homo sapiens) (UniProt P11712); assay: Cytochrome P450 Family 2 Subfamily C Member 9 (CYP2C9) small molecule antagonists: luciferase reporter qHTS assay (AID 1671198); further: nearly all actives have a fitted effect of over 50% in size; further: potency means the concentration at half of the fitted maximal effect
Chain of Cytochrome P450 2C9 (Homo sapiens) (P11712 whole entry, looked up): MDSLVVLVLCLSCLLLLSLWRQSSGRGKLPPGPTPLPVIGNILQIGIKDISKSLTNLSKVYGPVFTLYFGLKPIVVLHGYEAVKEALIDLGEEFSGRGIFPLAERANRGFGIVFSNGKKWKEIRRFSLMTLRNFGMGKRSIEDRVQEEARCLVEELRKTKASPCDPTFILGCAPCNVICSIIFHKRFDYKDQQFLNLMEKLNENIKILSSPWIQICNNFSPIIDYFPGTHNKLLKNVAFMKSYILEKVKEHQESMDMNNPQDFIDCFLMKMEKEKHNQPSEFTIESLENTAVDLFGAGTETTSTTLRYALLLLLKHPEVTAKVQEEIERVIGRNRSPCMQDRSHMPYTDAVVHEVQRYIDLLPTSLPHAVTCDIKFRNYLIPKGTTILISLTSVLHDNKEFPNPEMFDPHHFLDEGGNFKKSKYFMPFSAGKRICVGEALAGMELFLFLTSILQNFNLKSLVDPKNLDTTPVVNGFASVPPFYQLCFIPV
How it was run: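 CYP2C9 activity was measured with a P450-Glo proluciferin substrate. Enzyme–substrate mix was held with compound for 10 min at room temperature, then NADPH regeneration solution was added for 1 h at 37C. Luciferin product was read as luminescence.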

[7] = biological target: Nuclear receptor subfamily 1 group I member 2 (Rattus norvegicus) (UniProt Q9R1A7); assay: Rat pregnane X receptor (rPXR) activation by small molecules, qHTS assay (AID 1346983); conditions: rPXR luciferase reporter cells, One-Glo luminescence, 24 h; max activation: hits give high values; further: nearly all actives have a fitted effect of over 20% in size; further: potency means the concentration at half of the fitted maximal effect
Chain of Nuclear receptor subfamily 1 group I member 2 (Rattus norvegicus) (Q9R1A7 whole entry, looked up): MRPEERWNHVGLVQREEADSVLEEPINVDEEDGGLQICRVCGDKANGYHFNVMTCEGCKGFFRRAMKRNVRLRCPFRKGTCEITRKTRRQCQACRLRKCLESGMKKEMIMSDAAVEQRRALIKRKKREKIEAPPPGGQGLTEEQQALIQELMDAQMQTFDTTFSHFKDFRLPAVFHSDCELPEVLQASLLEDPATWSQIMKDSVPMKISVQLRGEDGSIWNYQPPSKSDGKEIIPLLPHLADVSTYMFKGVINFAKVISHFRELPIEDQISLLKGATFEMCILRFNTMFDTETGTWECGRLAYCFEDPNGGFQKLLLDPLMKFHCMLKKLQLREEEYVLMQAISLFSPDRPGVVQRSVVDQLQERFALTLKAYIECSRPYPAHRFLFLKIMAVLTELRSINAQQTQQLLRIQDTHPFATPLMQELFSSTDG
How it was run: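 Cell-based rPXR luciferase reporter assay, 2,000 cells per well, rested 5hr at 37 C before compound addition in DMSO, then 24 hr at 37 C. One-Glo reagent was added and luminescence read after 30 min at room temperature.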

[8] = biological target: Nuclear receptor subfamily 1 group I member 2 (Homo sapiens) (UniProt O75469); assay: CYP3A4 induction through human pregnane X receptor (PXR) by small molecules, qHTS assay (AID 1346984); further: nearly all actives have a fitted effect of over 40% in size
How it was run: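 DPX-2 HepG2 cells carrying a PXR response element and CYP3A4-promoter luciferase construct, treated with compounds 24 hr at 37C. Then P450-Glo CYP3A4 Luciferin-IPA substrate (3uM final) for 3 hr at 37C, One-Glo added, luminescence read.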

[9] = biological target: Nuclear receptor subfamily 1 group I member 2 (Homo sapiens) (UniProt O75469); assay: Human pregnane X receptor (PXR) activation by small molecules, qHTS assay (AID 1346985); further: nearly all actives have a fitted effect of over 40% in size; further: potency means the concentration at half of the fitted maximal effect
How it was run: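 DPX-2 cells (HepG2 co-transfected with a PXR response element and a CYP3A4-promoter luciferase construct) were seeded at 2,000 per well, rested 5 hr at 37C, then exposed to DMSO-dissolved compounds for 24 hr. Activation was read as luciferase luminescence.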

[10] = biological target: Cytochrome P450 2C19 (Homo sapiens) (UniProt P33261); assay: Cytochrome P450 Family 2 Subfamily C Member 19 (CYP2C19) small molecule antagonists: luciferase reporter qHTS assay (AID 1671197); further: nearly all actives have a fitted effect of over 65% in size; further: potency means the concentration at half of the fitted maximal effect
Chain of Cytochrome P450 2C19 (Homo sapiens) (P33261 whole entry, looked up): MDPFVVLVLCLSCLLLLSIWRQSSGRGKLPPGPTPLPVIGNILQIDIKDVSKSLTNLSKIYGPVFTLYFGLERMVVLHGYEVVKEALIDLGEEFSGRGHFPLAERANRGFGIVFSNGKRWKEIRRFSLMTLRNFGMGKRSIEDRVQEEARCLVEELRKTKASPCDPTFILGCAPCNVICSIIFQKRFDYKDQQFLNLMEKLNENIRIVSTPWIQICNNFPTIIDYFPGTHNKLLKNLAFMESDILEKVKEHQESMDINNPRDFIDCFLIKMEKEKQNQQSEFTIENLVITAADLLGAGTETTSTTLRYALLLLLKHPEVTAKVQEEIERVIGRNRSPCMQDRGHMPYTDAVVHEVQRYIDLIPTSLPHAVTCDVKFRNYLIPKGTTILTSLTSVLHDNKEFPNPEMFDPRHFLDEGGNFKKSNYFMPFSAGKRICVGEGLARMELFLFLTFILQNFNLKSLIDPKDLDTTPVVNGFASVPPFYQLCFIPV
How it was run: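 First, compounds are pinned into enzyme-substrate mix and held 10 min at room temperature. Second, NADPH regeneration solution is added and plates incubate 1 h at 37C. Third, detection reagent is added and luminescence read after 20 min.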
On the % scale 0 is the no-effect control and ±100 the full control effect.

c1ccc(Cc2ccccc2)cc1
inactive: Potency [1] | outcome [2] | Potency [3] | Potency [4]

CC1=NN(c2cc(S(=O)(=O)O)ccc2Cl)C(=O)C1N=Nc1ccccc1 (stereo unspecified)
active: Potency [1] 54.5 µM | Potency [5] 54.5 µM
inactive: outcome [2] | Potency [4] | Potency [6]

O=C(O)c1cc(C(=O)O)cc(C(=O)O)c1
inactive: Potency [1] | outcome [2] | Potency [5] | Potency [3] | Potency [6]

Nc1ccncc1N
inactive: Potency [1] | outcome [2] | Potency [3] | max activation [7] -0.418% | Potency [8] | Potency [9] | Potency [4] | Potency [6]

C[N+](C)(CCOc1ccccc1)Cc1cccs1
active: Potency [4] 0.195 µM
inactive: Potency [1] | outcome [2] | Potency [5] | Potency [10]

CN1CCC(=C2c3ccccc3CCc3cccnc32)CC1
inactive: Potency [1] | outcome [2] | Potency [3]

CCOc1ccccc1OCC
inactive: Potency [1] | outcome [2] | Potency [3]

CCN(Cc1ccccc1)c1ccccc1
inactive: Potency [1] | outcome [2] | Potency [5]
active: Potency [10] 1.76 µM | Potency [6] 35.1 µM

O=C(O)CC(C(=O)O)S(=O)(=O)O (stereo unspecified)
inactive: Potency [1] | outcome [2] | Potency [5] | Potency [3] | Potency [6]

c1ccc2sc(SN3CCOCC3)nc2c1
inactive: Potency [1] | outcome [2] | Potency [5] | Potency [8]
active: Potency [7] 28.2 µM | Potency [9] 10 µM | Potency [10] 17.4 µM | Potency [6] 17.4 µM

CCN[C@@H]1C[C@H](N)[C@@H](OC2OC(CN)=CCC2N)[C@H](O)[C@H]1O[C@H]1OC[C@](C)(O)[C@H](NC)[C@H]1O (stereo partly specified)
inactive: activity change, negative = cytotoxicity [1] 2.16% [at 0.349 µM] | caspase-3/7 activation [2] -0.394% [at 0.349 µM] | activation [3] -3.06% [at 0.349 µM] | max activation [7] -4.25% | Potency [8] | Potency [9]

CCCC[N+](C)(CCCC)CCCC
active: Potency [4] 2.77 µM
inactive: Potency [1] | outcome [2] | Potency [5] | Potency [10] | Potency [6]

O=Cc1cccc(Br)c1
active: Potency [6] 40.9 µM
inactive: Potency [1] | outcome [2] | Potency [5] | Potency [3]

CC[N+](C)(CC)CCOC(=O)C1c2ccccc2Oc2ccccc21
active: Potency [4] 2.75 µM
inactive: Potency [1] | outcome [2] | Potency [3] | max activation [7] 0.786% | Potency [8] | Potency [10]

Cc1ccc(C(=O)c2ccc(CC(=O)O)n2C)cc1
inactive: Potency [1] | outcome [2] | Potency [3] | max activation [7] -1.99% | Potency [8] | Potency [9] | Potency [4] | Potency [10]

CCOC(=O)OC(C)OC1=C(C(=O)Nc2ccccn2)N(C)S(=O)(=O)c2ccccc21 (stereo unspecified)
inactive: Potency [1] | outcome [2] | Potency [3] | max activation [7] -2.57% | Potency [8] | Potency [9] | Potency [4]

CNCC(O)c1ccc(O)c(O)c1 (stereo unspecified)
inactive: Potency [1] | outcome [2] | Potency [3]

NC(N)=NCCN1CCCCCCC1
inactive: activity change, negative = cytotoxicity [1] -1.24% [at 0.349 µM] | caspase-3/7 activation [2] -0.223% [at 0.349 µM] | activity change, negative = cytotoxicity [5] -1.53% [at 0.349 µM] | max activation [7] -2.81%

Cc1onc(-c2c(Cl)cccc2Cl)c1C(=O)Cl
active: Potency [10] 21.9 µM | Potency [6] 17.4 µM
inactive: outcome [2] | Potency [3] | Potency [4]

O=C(c1ccccc1)C1(O)CCCCC1
inactive: Potency [1] | outcome [2] | Potency [3] | Potency [4]
active: Potency [10] 11.2 µM | Potency [6] 35.6 µM

FB(F)F
inactive: Potency [1] | outcome [2] | Potency [3] | Potency [4] | Potency [6]

C=C[Si](OC(C)=O)(OC(C)=O)OC(C)=O
inactive: Potency [1] | outcome [2] | Potency [3] | Potency [6]

CCOC(=O)COC(=O)c1ccccc1C(=O)OCC
active: Potency [10] 20 µM | Potency [6] 31.7 µM
inactive: outcome [2] | Potency [5] | Potency [3] | Potency [4]

CC(C#N)(CCC(=O)O)N=NC(C)(C#N)CCC(=O)O (stereo unspecified)
inactive: Potency [1] | outcome [2] | Potency [4] | Potency [10] | Potency [6]

OCCc1ccccn1
inactive: Potency [1] | outcome [2] | Potency [3] | Potency [4] | Potency [10] | Potency [6]

O=C(c1ccccc1O)c1ccccc1O
active: Potency [3] 60.5 µM | Potency [4] 24.9 µM | Potency [10] 11.1 µM | Potency [6] 62.6 µM
inactive: outcome [2] | Potency [5]

CC(C)C(=O)OC(=O)C(C)C
inactive: Potency [1] | outcome [2] | Potency [3] | Potency [10] | Potency [6]

CC(C)CCCO
inactive: outcome [2] | Potency [5] | Potency [3] | Potency [4] | Potency [10] | Potency [6]
